Measured values from PubChem BioAssay (Tox21).
Results filed as inconclusive are left out. Calls of active or inactive are those of the source. Unless noted, the call rests on the fitted dose curve; in most records, active means well fitted curve in the direction sought with a large enough effect in the repeat runs; inconclusive means weak or mixed curves; inactive means no such curve, though single readings can be large; an effect the other way counts as inactive or inconclusive.

Tests used:
[1] = qHTS RealTime-Glo MT Cell Viability Assay in HEK293 cells - 8 hour (AID 1224887); further: top concentration of the series differs between compounds; nearly all actives have a fitted effect of over 50% in size
Method in brief: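 Tox21 screen in HEK293 using RealTime-Glo MT chemistry, with cells and reagent co-dispensed. Luminescence proportional to viable cell number was captured at intervals during 40 h compound exposure at 37 C.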

[2] = qHTS RealTime-Glo MT Cell Viability Assay in HepG2 cells - 0 hour (AID 1224889); further: nearly all actives have a fitted effect of over 50% in size
Method in brief: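 Luminescence read-out: viable HepG2 cells reduce a prosubstrate to a NanoLuc substrate, giving a signal proportional to live cell number. Reads taken at 0, 8, 16, 24, 32 and 40 h of compound exposure at 37 C.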

[3] = A CellTox Green Cytotoxicity Assay to monitor cytotoxicity in HepG2 cells - 8 hour (AID 1224890); further: nearly all actives have a fitted effect of over 45% in size
Method in brief: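 Nonlytic assay: viable cells exclude the dye, so fluorescence scales with cell death. HepG2 at 600 cells/well, compounds added after 5 h, signal read across 40 h.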

[4] = qHTS assay to identify small molecule antagonists of the estrogen receptor alpha (ER-alpha) signaling pathway using the BG1 cell line in the presence of 0.1 nM 17-beta-estradiol - cell viability counter screen (AID 1259241); further: nearly all actives have a fitted effect of over 40% in size
Method in brief: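 Measures cytotoxicity alongside the ER-alpha antagonist readout: VM7Luc4E2 cells, charcoal-stripped serum, 0.1 nM 17beta-estradiol final, 22 hr compound incubation at 37C, CellTiter-Fluor fluorescence.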

[5] = qHTS assay to identify small molecule antagonists of the androgen receptor (AR) signaling pathway using the MDA cell line in the presence of 0.5 nM R1881 - cell viability counter screen (AID 1259242); further: nearly all actives have a fitted effect of over 45% in size
Method in brief: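 R1881 at 0.5 nM final stimulated MDA-kb2 cells during 16 hr compound treatment at 37C. Cytotoxicity read: CellTiter-Fluor fluorescence after 30 min.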

[6] = biological target: Androgen receptor (Homo sapiens) (UniProt P10275); assay: qHTS assay to identify small molecule antagonists of the androgen receptor (AR) signaling pathway using the MDA cell line in the presence of 0.5 nM R1881 (AID 1259243); further: nearly all actives have a fitted effect of over 50% in size
Method in brief: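 We exposed MDA-kb2 cells to compounds under 0.5 nM R1881 stimulation for 16 hr at 37C and quantified MMTV-driven luciferase by luminescence.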

[7] = qHTS assay to identify small molecule HDAC inhibitors (AID 1259364); further: potency means the concentration at half of the fitted maximal effect;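 further: wild-type HCT-116 cells with endogenous class I/II HDAC activity; nearly all actives have a fitted effect of over 45% in size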; on activity change, negative = inhibition: top concentration of the series differs between compounds
Method in brief: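 Relative class I and II HDAC activity is taken from the luminogenic signal in HCT-116 cells, with compound exposure 2 hr and reagent development 30 min at room temperature.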

[8] = qHTS assay to identify small molecule HDAC inhibitors - cell viability counter screen (AID 1259365); further: series mostly up to about 92 µM; nearly all actives have a fitted effect of over 50% in size
Method in brief: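 Following a 2hr exposure of overnight-plated wild-type HCT-116 cells to DMSO-delivered compounds, CellTiter-Glo was added and luminescence recorded after 30min at room temperature.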

[9] = qHTS assay to identify small molecule agonists of the sonic hedgehog signaling (Shh) pathway - cell viability counter screen (AID 1259366); further: nearly all actives have a fitted effect of over 50% in size
Method in brief: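 After a 4hr attachment at 37C, NIH/3T3 cells bearing an integrated Gli1-driven luciferase reporter were dosed with compounds. Treatment lasted 24hr, with the final hour including CellTiter-Fluor for a fluorescence viability measurement.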

[10] = qHTS assay to identify small molecule antagonists of the sonic hedgehog signaling (Shh) pathway - cell viability counter screen (AID 1259367); further: nearly all actives have a fitted effect of over 55% in size
Method in brief: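 After a 4 hr settling period, 3T3 Gli1-Luc cells were treated with DMSO-dissolved chemicals and conditioned medium, kept 24 hr at 37C in 5% CO2, and assayed for viability by CellTiter-Fluor fluorescence following 1 hr reagent incubation.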

[11] = qHTS assay to identify small molecule agonists of the sonic hedgehog signaling (Shh) pathway (AID 1259368; calls by dose curve;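 further: NIH/3T3-derived 3T3Gli1-Luc cells carrying a stable Gli1-driven firefly luciferase reporter; series mostly up to about 92 µM; nearly all actives have a fitted effect of over 15% in size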)
Method in brief: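 Mouse fibroblast (NIH/3T3) reporter cells with stably integrated Gli1-Luc were treated 24 hr with compound; firefly luciferase luminescence served as the read-out.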

[12] = qHTS assay to identify small molecule antagonists of the sonic hedgehog signaling (Shh) pathway (AID 1259369; calls by dose curve; further: nearly all actives have a fitted effect of over 45% in size)
Method in brief: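 Conditioned medium drives Shh signalling in 3T3Gli1-Luc cells; compounds in DMSO co-applied, 24hr at 37 C, then luciferase luminescence.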

[13] = biological target: Estrogen receptor beta (Homo sapiens) (UniProt Q92731); assay: qHTS assay to identify small molecule agonists of the estrogen receptor beta (ER-beta) signaling pathway (AID 1259377; active means well fitted activation curve with a large enough effect in the signal ratio in the repeat runs, not every such curve was filed as active; the % refers to the signal ratio)
Method in brief: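 In HEK293T cells bearing a UAS-beta-lactamase reporter under ER-beta control, DMSO-delivered compounds were incubated for 16 hr at 37C. Activity was detected as fluorescence 2 hours after LiveBLAzer B/G FRET substrate addition.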

[14] = biological target: Estrogen receptor beta (Homo sapiens) (UniProt Q92731); assay: qHTS assay to identify small molecule antagonists of the estrogen receptor beta (ER-beta) signaling pathway (AID 1259378; active means well fitted inhibition curve with a large enough effect in the signal ratio in the repeat runs, not every such curve was filed as active; the % refers to the signal ratio)
Method in brief: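 ER-beta-UAS-bla HEK293T (GripTite) cells in 2% charcoal-stripped FBS medium were preincubated 6 hr at 37C, dosed with compound, then stimulated with 1 nM E2 (final) for 16 hr; beta-lactamase reporter read by B/G FRET fluorescence after 2 hr substrate loading.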

[15] = qHTS assay to identify small molecule agonists of the androgen receptor (AR) signaling pathway in the presence of an antagonist - cell viability counter screen (AID 1259379);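 further: MDA-kb2 human breast cancer cells carrying an MMTV luciferase reporter; series mostly up to about 92 µM; nearly all actives have a fitted effect of over 25% in size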
Method in brief: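 A CellTiter-Fluor read-out measured viability of MDA-kb2 reporter cells (MMTV promoter with AR and GR response elements). Treatment: nilutamide 3.0uM final with compounds at 15 concentrations, 16 hr, 37C, 0% CO2.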

[16] = biological target: Androgen receptor (Homo sapiens) (UniProt P10275); assay: qHTS assay to identify small molecule agonists of the androgen receptor (AR) signaling pathway in the presence of an antagonist (AID 1259381; calls by dose curve; further: nearly all actives have a fitted effect of over 15% in size)
Method in brief: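 Using human MDA-kb2 cells with an MMTV promoter–luciferase construct (AR and GR response elements), agonist activity is scored under 3.0uM nilutamide (final) co-treatment; 16hr incubation, 37C, luminescence readout via ONE-Glo.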

[17] = A CellTox Green Cytotoxicity Assay to monitor cytotoxicity in HEK293 cells - 16 hour (AID 1224888); further: nearly all actives have a fitted effect of over 35% in size
Method in brief: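 Seeding of HEK293 cells together with cytotoxicity dye preceded a 5 h incubation at 37 C/5% CO2. Test compounds in DMSO were then added and fluorescence monitored across 40 h.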

[18] = biological target: Estrogen receptor (Homo sapiens) (UniProt P03372); assay: qHTS assay to identify small molecule antagonists of the estrogen receptor alpha (ER-alpha) signaling pathway using the BG1 cell line in the presence of 0.1 nM 17-beta-estradiol (AID 1259244); further: nearly all actives have a fitted effect of over 50% in size
Method in brief: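 VM7Luc4E2; 4xERE-luciferase; 0.1 nM E2 final; 22 h co-incubation, 37C; ONE-Glo luminescence after 30 min at room temperature.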

[19] = qHTS assay to identify small molecule agonists of the estrogen receptor beta (ER-beta) signaling pathway - cell viability counter screen (AID 1259380); further: nearly all actives have a fitted effect of over 30% in size
Method in brief: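 Cells used were ER-beta-UAS-bla HEK293T in medium with 2% charcoal-stripped FBS. They were treated for 16 hr at 37C. Viability came from CellTiter-Glo luminescence.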

[20] = qHTS assay to identify small molecule phospholipidosis (PLD) inducers (AID 1259344; active means well fitted curve in the direction sought with a large enough effect; an effect the other way counts as inactive or inconclusive)
Method in brief: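 HepG2 cells grown on collagen I take up LipidTOX Red while exposed to compound for 24 h; after fixation they are imaged at 20x and pit metrics are extracted.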
On the % scale 0 is the no-effect control and ±100 the full control effect.

Estrogen receptor beta (Homo sapiens), sequence (Q92731 whole entry, looked up): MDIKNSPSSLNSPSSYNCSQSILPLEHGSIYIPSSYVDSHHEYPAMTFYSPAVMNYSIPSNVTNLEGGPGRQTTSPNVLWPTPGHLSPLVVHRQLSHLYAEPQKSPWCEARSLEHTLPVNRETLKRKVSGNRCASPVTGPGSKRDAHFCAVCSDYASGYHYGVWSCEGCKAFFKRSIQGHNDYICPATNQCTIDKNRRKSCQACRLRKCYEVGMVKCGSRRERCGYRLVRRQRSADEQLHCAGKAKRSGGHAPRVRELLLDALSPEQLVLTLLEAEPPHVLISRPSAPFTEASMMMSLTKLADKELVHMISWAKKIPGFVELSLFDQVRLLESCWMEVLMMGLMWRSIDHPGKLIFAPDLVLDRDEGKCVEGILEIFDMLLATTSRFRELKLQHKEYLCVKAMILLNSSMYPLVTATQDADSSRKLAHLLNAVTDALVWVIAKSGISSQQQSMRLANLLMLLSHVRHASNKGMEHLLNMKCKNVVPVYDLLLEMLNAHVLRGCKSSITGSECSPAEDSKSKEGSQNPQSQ
Estrogen receptor (Homo sapiens), sequence (P03372 whole entry, looked up): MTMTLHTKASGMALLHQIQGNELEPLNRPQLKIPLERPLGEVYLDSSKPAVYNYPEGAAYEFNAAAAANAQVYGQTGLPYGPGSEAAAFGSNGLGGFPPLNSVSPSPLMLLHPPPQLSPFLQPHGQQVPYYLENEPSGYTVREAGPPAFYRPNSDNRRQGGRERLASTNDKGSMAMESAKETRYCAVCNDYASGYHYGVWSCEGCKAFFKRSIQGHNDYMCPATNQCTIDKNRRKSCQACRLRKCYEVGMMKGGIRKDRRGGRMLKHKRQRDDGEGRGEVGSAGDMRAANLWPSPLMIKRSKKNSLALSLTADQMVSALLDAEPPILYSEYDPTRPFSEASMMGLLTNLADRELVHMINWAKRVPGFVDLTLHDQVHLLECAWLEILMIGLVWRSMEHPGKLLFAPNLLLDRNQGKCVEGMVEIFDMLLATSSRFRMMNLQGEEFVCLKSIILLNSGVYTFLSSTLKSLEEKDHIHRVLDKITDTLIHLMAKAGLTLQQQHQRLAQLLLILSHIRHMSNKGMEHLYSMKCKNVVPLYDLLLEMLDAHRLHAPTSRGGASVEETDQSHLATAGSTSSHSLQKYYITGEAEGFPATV
Androgen receptor (Homo sapiens), sequence (P10275 whole entry, looked up): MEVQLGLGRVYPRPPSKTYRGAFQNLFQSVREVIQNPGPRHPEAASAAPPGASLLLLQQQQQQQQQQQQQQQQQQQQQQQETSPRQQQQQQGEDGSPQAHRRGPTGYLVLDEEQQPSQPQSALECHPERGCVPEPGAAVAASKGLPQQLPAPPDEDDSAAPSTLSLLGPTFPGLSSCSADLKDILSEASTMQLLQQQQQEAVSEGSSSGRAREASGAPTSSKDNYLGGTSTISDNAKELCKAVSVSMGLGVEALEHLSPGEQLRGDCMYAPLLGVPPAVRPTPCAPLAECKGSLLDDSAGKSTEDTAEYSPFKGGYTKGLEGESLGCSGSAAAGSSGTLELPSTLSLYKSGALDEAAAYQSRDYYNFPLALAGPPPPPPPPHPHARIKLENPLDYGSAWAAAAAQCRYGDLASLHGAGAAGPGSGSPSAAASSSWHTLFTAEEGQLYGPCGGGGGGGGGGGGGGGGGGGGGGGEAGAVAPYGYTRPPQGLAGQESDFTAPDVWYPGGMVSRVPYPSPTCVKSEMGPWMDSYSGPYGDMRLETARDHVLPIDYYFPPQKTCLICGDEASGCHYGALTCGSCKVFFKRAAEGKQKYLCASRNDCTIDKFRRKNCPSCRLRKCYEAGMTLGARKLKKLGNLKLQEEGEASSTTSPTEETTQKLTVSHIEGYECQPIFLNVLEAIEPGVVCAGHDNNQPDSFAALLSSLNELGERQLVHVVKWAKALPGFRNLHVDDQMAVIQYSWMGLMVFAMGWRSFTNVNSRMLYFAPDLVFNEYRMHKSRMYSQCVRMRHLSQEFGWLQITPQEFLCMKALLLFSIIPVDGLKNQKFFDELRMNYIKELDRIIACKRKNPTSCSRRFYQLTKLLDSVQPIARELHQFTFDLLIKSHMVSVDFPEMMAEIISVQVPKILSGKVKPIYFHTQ

COc1ccc(CCO)cc1
inactive: Potency [1] | Potency [2] | Potency [3] | outcome [4] | outcome [5] | Potency [6] | Potency [7] | outcome [8] | outcome [9] | outcome [10] | outcome [11] | Potency [12] | Potency [13] | Potency [14] | outcome [15] | outcome [16]

CC/C=C\CCOC(=O)c1ccccc1O
inactive: Potency [1] | Potency [17] | outcome [4] | outcome [5] | outcome [18] | outcome [8] | outcome [9] | outcome [10] | outcome [11] | Potency [12] | Potency [13] | Potency [14] | outcome [15] | outcome [19]
active: Potency [7] 15.4 µM

CCC(=O)CC
inactive: Potency [1] | Potency [17] | outcome [4] | outcome [5] | Potency [7] | outcome [8] | outcome [9] | outcome [10] | outcome [11] | Potency [12] | outcome [15] | outcome [19]

CN1C[C@@H]2C[C@H]1CN2c1cc2c(cc1F)c(=O)c(C(=O)O)cn2C1CC1
inactive: activity change, negative = cytotoxicity [1] 0.091% [at 15.8 µM] | activity change, negative = cytotoxicity [2] 10% [at 15.8 µM] | cytotoxicity increase [3] 6.75% [at 15.8 µM] | activity change, negative = cytotoxicity [4] -8.33% [at 19 µM] | viability change, negative = cytotoxic [5] -2.38% [at 19 µM] | activity change, negative = inhibition [18] -0.393% [at 19 µM] | outcome [20] | activity change, negative = inhibition [7] 2.17% [at 19 µM] | activity change, negative = cytotoxicity [8] 5.3% [at 19 µM] | viability change, negative = cytotoxic [9] -1.9% [at 19 µM] | viability change, negative = cytotoxic [10] 0.743% [at 19 µM] | activity change [11] -1.48% [at 18.9 µM] | activity change, negative = inhibition [12] -3.45% [at 19 µM] | activation [13] 1.21% [at 19 µM] | activity change, negative = cytotoxicity [15] 0.0403% [at 19 µM] | activity change, negative = cytotoxicity [19] 1.14% [at 19 µM]

CCCC(=O)OC/C=C(\C)CCC=C(C)C
inactive: Potency [1] | Potency [2] | Potency [3] | outcome [4] | outcome [5] | outcome [18] | Potency [7] | outcome [8] | outcome [9] | outcome [10] | outcome [11] | Potency [12] | Potency [13] | Potency [14] | outcome [15] | outcome [19]

O=S(=O)(O)c1ccc2c(N=Nc3ccc(S(=O)(=O)O)c4ccccc34)c(O)c(S(=O)(=O)O)cc2c1
inactive: activity change, negative = cytotoxicity [1] 2.74% [at 6.97 µM] | activity change [17] 8.43% [at 6.97 µM, stronger effect = higher value] | cytotoxicity increase [3] -1.78% [at 6.97 µM] | activity change, negative = cytotoxicity [4] -26.3% [at 8.39 µM] | viability change, negative = cytotoxic [5] -14.9% [at 8.39 µM] | outcome [20] | activity change, negative = inhibition [7] 1.26% [at 8.39 µM] | activity change, negative = cytotoxicity [8] -10.4% [at 8.39 µM] | viability change, negative = cytotoxic [9] -12.8% [at 8.39 µM] | activity change [11] -2.14% [at 8.39 µM] | activity change, negative = inhibition [12] 39.1% [at 8.39 µM] | activity change, negative = cytotoxicity [15] -15.5% [at 8.39 µM] | activity change, negative = cytotoxicity [19] 3.66% [at 8.39 µM]

Cc1c(N)cccc1Cl
inactive: Potency [1] | Potency [2] | Potency [3] | outcome [4] | outcome [5] | outcome [18] | Potency [7] | outcome [8] | outcome [9] | outcome [11] | Potency [13] | outcome [15] | outcome [19]

O=C(O)CSCC(=O)NC1CCSC1=O (stereo not drawn)
inactive: Potency [1] | Potency [2] | Potency [3] | outcome [4] | outcome [5] | Potency [6] | PLD induction [20] 5.58% [at 7.66 µM] | Potency [7] | outcome [8] | outcome [9] | outcome [11] | Potency [12] | Potency [13] | Potency [14] | outcome [15] | outcome [19] | outcome [16]
